The values that follow come from PubChem BioAssay (NCATS).

Records with an inconclusive call do not appear. Entries that show only a call come without a potency. Activity calls are given as the source filed them. Calls come from the whole dose curve; as a rule, active = well fitted cell-killing curve with a large enough effect; inconclusive = small, poorly fitted or top-dose-only effect; inactive = flat fitted curve, though single readings scatter. Peptide text beside a SMILES is read from it.
Potency is the fitted concentration of half-maximal effect.

The experiment in a line: Cell Viability - LYMP1-002 - Assay at 16 hr (AID 948). The following applies: LYMP1-002 lymphoblastoid cell viability; series mostly up to 92.2 µM. The source says: NIH Chemical Genomics Center [NCGC]
NIH Molecular Libraries Screening Centers Network [MLSCN]
National Institutes of Environmental Health Sciences [NIEHS]
National Toxicology Program [NTP]
We have developed a 1536-well cell-based assay for quantitative high throughput screening (qHTS) against a number of cell lines to determine in vitro cytotoxicity of small molecules. This particular assay uses a human lymphoblastoid cell line (LYMP1-002) purchased from Coriell Institute for Medical Research.
NCGC Assay Protocol Summary:
The CellTiter-Glo luminescent cell viability assay (Promega) is a homogeneous method to measure the number of viable cells in culture. The end point readout of this assay is based on quantitation of intracellular ATP, an indicator of metabolic activity, using the luciferase reaction. Luciferase catalyzes the oxidation of beetle Luciferin to oxyluciferin and light in the presence of ATP. The luminescent signal is proportional to amount of ATP present.
Using the CellTiter-Glo luminescent cell viability assay, the amount of cellular ATP was measured in the lymphoblastoid cell line with complete culture medium following compound treatment for 16 hours. The assay was performed in opaque white Kalypsys 1536-well plates. In the screen, tetraoctylammonium bromide was used as positive control. Library compounds were measured for their ability to cause acute toxicity in the cell line, as reflected by a decrease in intracellular ATP levels, in a concentration-dependent manner. […] AC50 values were determined from concentration-response data modeled with the standard Hill equation.
qHTS protocol for CellTiter Glo lymphoblastoid cellular assay
[Step] [Parameter] [Value] [Description]
1. Reagent; 5 uL; 2500 lymphoblastoid cells/well
2. Time; 5 hr; 37 C incubation
4. Controls; 23 nL; Tetraoctylammonium bromide 6.4pM to 92 uM
5. Time; 16 hr; 37 C incubation
6. Reagent; 5 uL; CellTiter Glo reagent
7. Time; 30 min; Room Temperature
8. Detection; Luminescence; Viewlux plate reader
Keywords: cell viability, cytotoxicity, lymphoblastoid cell line, luminescence, NTPHTS, NTPHTS_NCGC, NIEHS, DSSTox, MLSMR, MLSCN, NIH Roadmap, qHTS, NCGC
Turning to `CN(C)c1ccc2nc3ccc(=[N+](C)C)cc-3sc2c1`, the Potency was 12.6 µM (active).
Consider `CCCCC(CC)COC(=O)C(C#N)=C(c1ccccc1)c1ccccc1` (stereo not drawn), for which the Potency result is “inactive”.
For `CCCc1cc(=O)[nH]c(=S)[nH]1`, the Potency result was “inactive”.
Under `Cc1ccc(C)c(OCCCC(C)(C)C(=O)O)c1` stands “inactive”; under `COC(=O)[C@H](Cc1ccccc1)NC(=O)[C@@H](N)CC(=O)O` (H-Asp-Phe-OMe), “inactive”; under `CCc1nc(N)nc(N)c1-c1ccc(Cl)cc1`, “inactive”.
Turning to `Cc1cc(O)c2c(c1)C(=O)c1cc(O)cc(O)c1C2=O`, the Potency entry was “inactive”.
As to `COc1c2occc2cc2ccc(=O)oc12`, the Potency entry was “inactive”.
Take `c1ccc2[nH]c(-c3cscn3)nc2c1`: the Potency entry was “inactive”.
Regarding `CS(=O)(=O)OCCCCOS(C)(=O)=O`, the Potency entry was “inactive”.
Turning to `NS(=O)(=O)c1cc(C(=O)O)c(NCc2ccco2)cc1Cl`, the Potency result is “inactive”.
Regarding `Nc1ccc(S(N)(=O)=O)cc1`, the Potency result is “inactive”.
The value for `CC(=O)Nc1ccc(O)cc1` was “inactive”.
